Among the data in PubChem BioAssay AID2524 (Sanford-Burnham Center for Chemical Genomics, 2010) are activation factor values, retold here.

SMILES strings stand for the structures. The campaign covered roughly 330,000 compounds. About 540 (0.16%) were called active. The full list was thinned out, with actives kept by preference. Unmarked numbers belong to inactive results.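 How the source made its calls: active means activation factor of the enzyme at least 2-fold when tested at 20 µM; inactive means the rest.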

In this assay the target is Intestinal-type alkaline phosphatase (Homo sapiens) (UniProt P09923). Briefly: enzymatic activation of intestinal alkaline phosphatase – biochemical, luminescence, uHTS, primary screen (AID 2524). Conditions: purified human IAP, CDP-Star luminescence, 30 min; at 10 µM; active compounds read high; 1 = vehicle-only enzyme, 0 = enzyme-free background.
Sequence of Intestinal-type alkaline phosphatase (Homo sapiens) (P09923 whole entry, looked up): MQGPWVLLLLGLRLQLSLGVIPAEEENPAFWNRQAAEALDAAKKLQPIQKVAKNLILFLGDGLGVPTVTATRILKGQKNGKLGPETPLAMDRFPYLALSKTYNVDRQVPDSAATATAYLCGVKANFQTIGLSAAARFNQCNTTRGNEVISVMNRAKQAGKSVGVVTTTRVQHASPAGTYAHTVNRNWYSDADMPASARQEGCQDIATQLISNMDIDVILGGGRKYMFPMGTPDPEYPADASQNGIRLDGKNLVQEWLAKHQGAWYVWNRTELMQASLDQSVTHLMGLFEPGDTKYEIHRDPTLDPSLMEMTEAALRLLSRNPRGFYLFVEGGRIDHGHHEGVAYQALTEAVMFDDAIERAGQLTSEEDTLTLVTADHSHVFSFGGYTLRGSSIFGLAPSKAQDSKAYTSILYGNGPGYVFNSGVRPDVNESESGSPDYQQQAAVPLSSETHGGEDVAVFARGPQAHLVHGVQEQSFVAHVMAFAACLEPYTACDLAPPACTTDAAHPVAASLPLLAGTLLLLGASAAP
Regarding `C#CCOCCOCCOCCNc1nc(N2CCN(C(=O)CCCCCCCCCCNC(=O)Cn3cc(CCCCCN)nn3)CC2)nc(N2CCN(C(=O)CCCCCCCCCCNC(=O)[C@H](CO)n3cc(CCCSC)nn3)CC2)n1`, the activation factor is 0.934.
As to `COc1ccc(CC(=O)N2N=C(C)CC2(O)C(F)(F)F)cc1` (centres undefined), the activation factor was 1.06.
`CC(Oc1ccc(F)cc1F)C(=O)/C=C/N(C)C` (centres undefined): the activation factor is 1.1.
In the case of `COCCNS(=O)(=O)c1cc(Br)ccc1OC` it was 0.874; in that of `COc1cc(NC(=O)COC(=O)CSc2ccc3ccccc3c2)c(C)cc1[N+](=O)[O-]`, 1.12; in that of `FC(F)(F)c1cccc(Cc2noc(CN3CCC(N4CCCCC4)CC3)n2)c1`, 1.17.
Under `Cc1c(NC(=O)CN(C)CC(=O)Nc2ccc(F)c(F)c2F)c(=O)n(-c2ccccc2)n1C` stands 2.09 (active); under `COc1ccc(C(=O)NC2CC(C)(C)Cc3c2cnn3-c2ccccc2C)o1` (centres undefined), 1.38.
Under `CC(=O)Oc1c(C(=O)c2nnc(C)o2)c(=O)n(Cc2ccccc2)c2ccccc12` stands 1.07.
In the case of `CN(Cc1nc2ccc(F)cc2[nH]1)Cc1nc(CC2CC2)no1`, the activation factor is 0.896.
As for `COc1ccc(-n2nnc3c(=O)n(CC(=O)N4CCC(Cc5ccccc5)CC4)cnc32)cc1`, the activation factor is 1.02.
Under `COc1ccc(C(=O)N(Cc2ccccc2)c2ccc(C)cc2)cc1S(=O)(=O)N1CCOCC1` stands 0.94; under `CN(C)C(=O)c1nc2ccc(Cl)cn2c1CNCc1cccc(OC(F)(F)F)c1`, 0.976.
Under `Cc1ccc(OCC(=O)Nc2ccccc2C(=O)NC2CC2)cc1` stands 0.945; under `O=C(NCCC1CCCCN1S(=O)(=O)c1ccc(Cl)cc1)C(=O)NCc1ccco1` (centres undefined), 1.03; under `CNC(=O)CN1C(=O)NC(c2ccccc2)(c2ccccc2)C1=O`, 1.05.
Under `Cn1c(N)c(C(=O)COC(=O)C23CC4CC(CC(C4)C2)C3)c(=O)n(C)c1=O` stands 0.895; under `O=C(CN1CCC(NC(=O)Nc2ccccc2)CC1)Nc1cccc([N+](=O)[O-])c1`, 0.94; under `O=S(=O)(c1ccc(F)cc1)N1CC=C(c2ccccc2)CC1`, 1.01.
As for `O=C(CCCCO)c1ccc(O)c(Cl)c1`, the activation factor is 1.08.
On to `CC(=O)N1CCN(C(=O)c2cccc(S(=O)(=O)Nc3ccc(C)cc3)c2)CC1`, for which the activation factor was 1.16.
Under `Cc1ccc(OCC(=O)NCCCNC(=O)c2cccnc2)cc1C` stands 1.06; under `CCCc1cc(=O)[nH]c(SCC(=O)Nc2ccc(C(=O)Nc3ccccc3OC)cc2)n1`, 1.04; under `CC(NC(=O)C(=O)Nc1nccs1)c1ccccc1` (centres undefined), 1.05.
Under `NC(=O)COc1ccc(NC(=O)c2ccccc2-c2ccccc2)cc1` stands 2.12 (active); under `Cc1cccc(C(=O)N[C@H](C(=O)NCc2cccs2)C(C)C)c1`, 1.11.
In the case of `CC(=O)NC1C(Oc2ccc(C)cc2)OC2COC(c3ccco3)OC2C1O` (centres undefined) it was 1.11; in that of `O=C(NCc1ccccc1Cl)c1ccc2c(=O)n(CC3CCCO3)c(=S)[nH]c2c1` (centres undefined), 0.824.
`Cc1ccc(NC(=O)c2cc(-c3ccccc3O)n[nH]2)cc1C`: the activation factor is 2.39 (active).
With `CC(C)n1ncc2c(C(=O)Nc3ccc(CC#N)cc3)cc(C3CC3)nc21`, the activation factor was 0.958.
Regarding `CN1CCN(CC(O)COCc2ccc3c(c2)OCO3)CC1` (centres undefined), the activation factor is 0.998.
In the case of `N#Cc1ccccc1CN1C(=O)S/C(=C/c2cccn2-c2cccc(C(=O)O)c2)C1=O` it was 1.06; in that of `CCCc1ccc(C(=O)COC(=O)CN2C(=O)NC3(CCCCC3C)C2=O)cc1` (centres undefined), 1.11.
`Cc1cnc(NC(=O)Cn2cnc3c2c(=O)n(C)c(=O)n3C)s1`: the activation factor was 1.
In the case of `O=C(COc1ccc2c(C(F)(F)F)cc(=O)oc2c1)Nc1ccc2c(c1)OCCO2` it was 1.02; in that of `CCCN(CCC)CC(O)COc1ccccc1C(=O)Nc1ccccc1` (centres undefined), 0.915; in that of `C#CCOCCOCCOCCNc1nc(N2CCN(C(=O)CCCCCCCCCCNC(=O)[C@H]([C@@H](C)CC)n3cc(CCCCN=C(N)N)nn3)CC2)nc(N2CCN(C(=O)CCCCCCCCCCNC(=O)[C@H](CO)n3cc(CCCSC)nn3)CC2)n1`, 2.98 (active).
With `CCOc1ccccc1N1C(=O)CC(Sc2nccc(C)n2)C1=O` (centres undefined), the activation factor is 1.29.
As to `Cc1cc(C)c(C#N)c(SCC(=O)N(CC(C)C)C2CCS(=O)(=O)C2)n1` (centres undefined), the activation factor was 0.97.
Under `COc1cc(S(=O)(=O)Nc2ncn[nH]2)ccc1Cl` stands 0.999; under `Cc1cc(C(=O)NNC(=O)c2cccc(S(=O)(=O)N3CCOCC3)c2)c2ccccc2n1`, 0.981; under `C[C@H](NC(=O)c1[nH]cnc1C(=O)Nc1nccs1)c1ccccc1`, 2.51 (active).
In the case of `Cn1cnnc1SCC(=O)Nc1ccc(N2CCOCC2)cc1` it was 1.03; in that of `COc1cccc(NC(=O)CN2CCN(CC(=O)Nc3ccccc3Cl)CC2)c1`, 0.935; in that of `Cn1c(=O)c2c(nc(N/N=C/c3cccs3)n2Cc2ccc(Br)cc2)n(C)c1=O`, 2.42 (active).
Under `Cc1ccc(OCCCCN2CCCCC2)c(Br)c1` stands 1.08.
On to `COC(C[C@@H](O)[C@H](C)[C@H](O)COCc1ccccc1)OC`, for which the activation factor is 0.977.
Turning to `Cn1cnnc1SCC(=O)NNC(=O)COc1ccc(Br)cc1`, the activation factor was 1.79.
With `Cc1ccc(C)c(CN2CCC(CNC(=O)Nc3ccc(C)c(F)c3)CC2)c1`, the activation factor was 1.49.
For the molecule `Cc1ccc(NC(=O)CN2C(=O)NC(C)(c3ccc(Cl)cc3)C2=O)c(Br)c1` (centres undefined), the activation factor is 1.
Consider `CN(C)c1nccc(NCc2ccccc2)c1C#N`, for which the activation factor is 1.01.
`O=C(O)CSC(NC(=O)c1cccnc1)(C(F)(F)F)C(F)(F)F`: the activation factor is 0.961.
In the case of `CC(CCN1CCN=C1N(C)C)c1ccccc1` (centres undefined) it was 0.995.
In the case of `CC(C)n1cnc2c(NCc3ccccc3)cc(N[C@@H](CO)Cc3ccccc3)cc21` it was 0.984.
Regarding `COc1ccccc1N(C)S(=O)(=O)c1ccc(C(=O)N2CCC(C(N)=O)CC2)cc1`, the activation factor is 0.887.
Under `Cc1ccc(S(=O)(=O)N2[C@@H](c3cccc(Cl)c3)C(C(=O)O)=CC[C@H]2c2ccc(Cl)c(Cl)c2)cc1` stands 1.09; under `CC(C)(C)OC(=O)NCCCCCNC(=O)c1[nH]cnc1C(=O)Nc1nccs1`, 2.41 (active); under `Cc1ccccc1N1C(=O)C(Oc2ccc(Cl)cc2)C1CNCC1CCCO1` (centres undefined), 0.957.
In the case of `Cc1cc(C(=O)NC2CC(C)(C)Cc3c2cnn3-c2ccccc2)n[nH]1` (centres undefined) it was 2.15 (active).
In the case of `Oc1ccc2nc(Cc3ccccc3)[nH]c2c1` it was 0.985; in that of `CC(=O)NCCc1ccc(S(=O)(=O)Nc2ccc(C)c(S(=O)(=O)N3CCOCC3)c2)cc1`, 0.976.
For the molecule `O=C(c1ccc(Br)o1)N(c1ccccn1)C1CCCCC1`, the activation factor is 1.04.
Consider `OC1CN=C2Sc3ccccc3N2C1` (centres undefined), for which the activation factor was 2.42 (active).
In the case of `CN1CCc2c(sc3c2c(NCc2ccco2)nc2nnnn23)C1` it was 1.04; in that of `CCc1c(C)nc(SCC(=O)NC2CCCC2)[nH]c1=O`, 1.03; in that of `O=C(CSc1nnnn1C1CCCC1)Nc1ccc2c(c1)OCCO2`, 0.96.
As to `COc1ccc(S(=O)(=O)N2CCN(CC(=O)NCC3(N4CCOCC4)CCCCC3)CC2)cc1`, the activation factor is 0.925.
In the case of `O=C(Nc1sc2c(c1-c1nc3ccccc3[nH]1)CCCC2)C1CC1` it was 1.06.
For the molecule `CCOC(=O)c1sc(NC(=O)CSc2nc(C)cc(C(F)(F)F)n2)c(C#N)c1C`, the activation factor was 0.888.
In the case of `CCCCOC(=O)Nc1sc2nc(C)cc(C)c2c1-n1cccc1` it was 2.01 (active); in that of `Oc1ccc(Br)cc1/C=N/Nc1ccccn1`, 1.22.
On to `CCn1cc(CN2CCC(C(=O)Nc3cccc(-c4cccc(Cl)c4)c3)CC2)cn1`, for which the activation factor was 1.12.
In the case of `CC(C)N(C(=O)CSc1nc(COc2ccccc2)nc2ccccc12)C(C)C` it was 0.961; in that of `Cn1c(=O)c2c(nc(NCCc3ccccc3)n2Cc2ccccc2)n(C)c1=O`, 0.914; in that of `CC12COC3(C(=O)Nc4ccc(Cl)cn4)CC1CCC32C` (centres undefined), 0.935.
As for `CCOC(=O)C1=NNC2(c3ccc(Cl)cc3)C(=O)N(c3cc(C)cc(C)c3)C(=O)C12` (centres undefined), the activation factor is 1.06.
As to `O=C(CNCCC1=CCCCC1)Nc1ccccc1N1CCCCCC1`, the activation factor is 1.04.
In the case of `O=C(COc1ccc(Cl)cc1)NCCS(=O)(=O)N1CCN(c2ccc(F)cc2)CC1` it was 0.818; in that of `Cc1ccc(CNCc2ccc3c(c2)OCO3)c(C)c1`, 1.06.
In the case of `COCCN(C(=S)Nc1ccccc1OC)C1CCN(C(C)C)CC1` it was 1.12; in that of `COc1cc(/C=N\NC(=O)C2C(=O)NCC2c2ccccc2)cc(OC)c1O` (centres undefined), 0.911; in that of `CC(C)CCn1c(=O)c2c(nc3n2CCCN3Cc2ccccc2)n(C)c1=O`, 0.846.
In the case of `CCCOCC(O)CC(CC)C(=O)NNC(=S)Nc1ccccc1` (centres undefined), the activation factor was 2.11 (active).
In the case of `CC(C)COC(=O)C1C2C=CC3(CN(C(C)c4ccc(Br)cc4)C(=O)C13)O2` (centres undefined) it was 0.726.
In the case of `CC(=O)Nc1ccc(NC(=O)COc2ccc(-c3ccccc3)cc2)cc1` it was 0.914; in that of `COc1ccccc1C(=O)NCC(=O)NCCSc1ccc(Br)cc1`, 1.02.
In the case of `CCCCN(CCCC)CCNC(=O)CN1C(=O)COc2ccc(S(=O)(=O)N3CCOCC3)cc21` it was 0.976.
Turning to `O=C(Nc1ccon1)c1nc[nH]c1C(=O)NCc1ccccc1`, the activation factor is 2.43 (active).
With `O=C(Nc1ccc(Cl)cc1)c1ccsn1`, the activation factor was 4.15 (active).
